Results from PubChem BioAssay (NCATS).
Values joined by “and” are separate entries in the source; they are usually repeats but may differ in a detail not shown here. Equal values may be shown once. Active and inactive are the calls of the source. The call rests on the fitted dose curve; in most records, active means well fitted activation curve with a large enough effect; inconclusive means small, poorly fitted or top-dose-only effect; inactive means no such curve, though single readings can be large or run the other way.

Molecular target: Cytochrome P450 3A4 (Homo sapiens) (UniProt P08684)
Sequence (P08684 whole entry, looked up): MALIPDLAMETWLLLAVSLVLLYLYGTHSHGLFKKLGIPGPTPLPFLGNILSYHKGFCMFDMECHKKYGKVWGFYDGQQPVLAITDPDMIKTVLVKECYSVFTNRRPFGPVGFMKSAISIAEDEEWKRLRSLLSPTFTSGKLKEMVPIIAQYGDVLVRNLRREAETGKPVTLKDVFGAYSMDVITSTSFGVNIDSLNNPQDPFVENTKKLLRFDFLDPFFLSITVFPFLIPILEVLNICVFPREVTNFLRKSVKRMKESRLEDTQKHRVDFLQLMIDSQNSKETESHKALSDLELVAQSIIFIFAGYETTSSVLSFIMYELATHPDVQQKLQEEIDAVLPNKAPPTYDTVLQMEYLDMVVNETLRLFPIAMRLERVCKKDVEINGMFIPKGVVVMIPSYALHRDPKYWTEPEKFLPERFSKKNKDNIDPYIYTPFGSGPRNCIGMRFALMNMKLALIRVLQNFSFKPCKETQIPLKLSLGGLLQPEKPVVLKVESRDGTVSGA
Test: qHTS Assay for Activators of Cytochrome P450 3A4 (AID 885); further: nearly all actives have a fitted effect of over 65% in size
Conditions: recombinant CYP3A4, Luciferin-PPXE luminescence, 60 min; series mostly up to 57.1 µM; activity change, positive = activation: at the top concentration
Outline: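 Luminescent readout of luciferin formed from 25 uM Luciferin-PPXE (KM level) by 20 nM CYP3A4 in 200 mM KPO4, with 60 min NADPH-driven reaction at room temperature after 10 min compound exposure. Ketoconazole (57 uM) defined 100% inhibition.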

Activity change, positive = activation, inactive:
CCc1cc2c(nc1CC)CCN(CC/C(C)=N/O[C@@H](C)CN1CCCc3nc(C)c(C)cc31)C2 -50.2% [at 11.4 µM]
CC1CCC2C(=O)N3C(CCC(C)C3c3ccccc3Br)C(=O)N2C1c1ccc(C#CCN(C)C)cc1 (stereo not given) -38.2% [at 11.4 µM]
CC(C)=NO[C@@H](C)CN1CCCCc2nc(C)c(C)cc21 -46.4% [at 11.4 µM]
CO[C@H]1COC(=O)[C@H]2CCCN2C(=O)C/C=C\[C@@H](C)[C@H](OC)COC(=O)C/C=C\[C@@H]1C -32.7% [at 11.4 µM]
CCCNC(=O)OC[C@@H]1O[C@H](CCO/N=C(\C)CCN2CCCCc3nc(C)c(C)cc32)C=C[C@@H]1Oc1ccc(OC)cc1 -95.5% [at 11.4 µM]
O=C1[C@@H]2[C@H]3[C@H](O)[C@H](O)C/C(=N/OCc4ccccc4)[C@H]3CC[C@H]2C(=O)N1c1ccc(F)cc1F -34.3% [at 11.4 µM]
CO/N=C(\C)CCN1CCCCc2nc(C)c(C)cc21 -38.2% [at 11.4 µM]
CCC[C@@H]1C[C@@]1(CCC)C(NC(=O)OCc1ccccc1)c1ccc(-c2ccccc2)cc1 (stereo not given in full) -59.3%
CC(=O)OC[C@@H]1O[C@H](C/C=N\O[C@@H](C)CN2CCCCc3nc(C)c(C)cc32)C=C[C@@H]1OC(C)=O -57.2% [at 11.4 µM]
Clc1ccc(C2[C@H]3CN(Cc4ccc(-c5ccccc5)cc4)[C@H](c4ccccc4)C34CC2(c2cccnc2)C4)cn1 (stereo not given in full) -52%
CC(=O)OC[C@H]1O[C@@H](O/N=C(\C)CCN2CCc3nc(-c4ccccc4)c(-c4ccccc4)cc3C2)[C@H](OC(C)=O)[C@@H](OC(C)=O)[C@H]1OC(C)=O -41.6% [at 11.4 µM]
CC(=O)OC[C@H]1O[C@@H](O/N=C(\C)CCN2CCCc3nc(C)c(C)cc32)[C@H](OC(C)=O)[C@@H](OC(C)=O)[C@H]1OC(C)=O -36.5% [at 11.4 µM]
CC(=O)OC[C@H]1O[C@@H](O/N=C(\C)CCN2CCCCc3nc(C)c(C)cc32)[C@H](OC(C)=O)[C@@H](OC(C)=O)[C@H]1OC(C)=O -53.9% [at 11.4 µM]
CO[C@@H]1COC(=O)[C@@H](C)NC(=O)C/C=C\[C@@H](C)[C@H](NS(=O)(=O)c2ccc(C)cc2)COC(=O)[C@H](C)NC(=O)C/C=C\[C@H]1C -53.2% [at 11.4 µM]
FC(F)(F)c1ccc(C2[C@H]3CN(Cc4ccc(-c5ccccc5)cc4)[C@H](c4ccccc4)C34CC2(c2ccccc2)C4)cc1 (stereo not given in full) -45%
COC(=O)C/C=C\[C@@H](C)[C@@H](/C=N\OC[C@@H](O)[C@H]1O[C@H]2OC(C)(C)O[C@H]2[C@@H]1O)OC -43.3% [at 11.4 µM]
CC1CCC2C(=O)N3C(CCC(C)[C@H]3c3ccccc3Br)C(=O)N2C1c1ccccc1Br (stereo not given in full) -55.3% [at 11.4 µM]
CC(=O)OC[C@H]1O[C@@H](O/N=C(\C)CCC(=O)OC[C@@H]2O[C@H](C#Cc3ccccc3)C=C[C@@H]2Oc2ccc(C)cc2)[C@H](OC(C)=O)[C@@H](OC(C)=O)[C@H]1OC(C)=O -90.4% [at 11.4 µM]
CC(=O)OC[C@@H]1O[C@H](C/C=N\O[C@@H](C)CN2CCCc3nc(C)c(C)cc32)C=C[C@@H]1OC(C)=O -35.5% [at 11.4 µM]
CC(=O)OCC1OC(C#Cc2ccc(C)cc2C)C=CC1OC(C)=O (stereo not given) -83.4% [at 11.4 µM]
CC1CCC2C(=O)OC(CO)CN2C1c1ccc(Br)cc1 (stereo not given) -46.2% [at 11.4 µM]
COC(=O)NC(/C(C(=O)OC)=C(\C)NCc1ccccc1)c1ccc2ccccc2c1 (stereo not given) -55.9% [at 11.4 µM]
C[C@@H]1OC2C3=C(C(=O)[C@H]4O[C@@H]4[C@H]3O)[C@@H]1[C@H]1[C@H](C)OC=C3[C@H](O)[C@H]4O[C@H]4/C(=N\OCc4ccccc4)[C@@]321 -58.8% [at 11.4 µM]
CC1CCC2C(=O)N3C(CCC(C)[C@H]3c3cccc(N4CCCC4=O)c3)C(=O)N2C1c1cccc(N2CCCC2=O)c1 (stereo not given in full) -53.3% [at 11.4 µM]
COc1ccc(OC)c(-c2ccccc2/C=N/NS(=O)(=O)c2ccc(C)cc2)c1 -59.9% [at 11.4 µM]
c1ccc(C2[C@H]3CN(Cc4cccnc4)[C@H](c4ccccc4)C34CC2(c2ccccc2)C4)cc1 (stereo not given in full) -63.5%
COc1ccc(OC2C=CC(C#Cc3ccc(C(C)(C)C)cc3)OC2CO)cc1 (stereo not given) -56.3% [at 11.4 µM]
COc1ccc(OC2C(O)COC2/C=C/c2ccccc2)cc1 (stereo not given) -47.5% [at 11.4 µM] and -40.4% [at 11.4 µM]
COc1cccc([C@H](O)Cn2cc(-c3cccc(CON=C(C)C)c3)nn2)c1 -43.8% [at 11.4 µM]
CC(C)CO/N=C1/C[C@@H](O)[C@@H](O)[C@@H]2[C@@H]3C(=O)N(Cc4ccc5c(c4)OCO5)C(=O)[C@H]3CC[C@H]12 -96.6% [at 11.4 µM]
COC(=O)C(/C=C/C(C)Cc1cc(Br)cc(OCc2ccccc2)c1OC)OCc1ccccc1 (stereo not given) -50.4% [at 11.4 µM]
C[C@@H](c1ccccc1)N1C(=O)[C@H]2[C@H]3[C@H](O)[C@H](O)C/C(=N/OCc4ccccc4)[C@@H]3CC[C@@H]2C1=O -50% [at 11.4 µM]
COC(=O)c1cccc(C23CC4(C2)[C@H](CN(Cc2ccc(C(F)(F)F)cc2)[C@@H]4c2ccccc2)C3c2ccc(C(F)(F)F)cc2)c1 (stereo not given in full) -34.6%
COC(=O)C/C=C\[C@@H](C)[C@@H](/C=N\O[C@@H]1O[C@H](COC(C)=O)[C@H](OC(C)=O)[C@H](OC(C)=O)[C@H]1OC(C)=O)OC -32.3% [at 11.4 µM]
CCN1C(=O)[C@H]2[C@H]3[C@H](O)[C@H](O)C/C(=N/OC[C@@H](C)[C@H](OCc4ccccc4)C(C)C)[C@@H]3CC[C@@H]2C1=O -44.7% [at 11.4 µM]
C[C@@H](c1ccccc1)N1C(=O)[C@H]2[C@H]3[C@H](O)[C@H](O)C/C(=N/OCc4ccccc4)[C@H]3CC[C@@H]2C1=O -40.9% [at 11.4 µM]
Cn1c(N)c(C(=O)COC(=O)c2cc(-c3ccccc3)nc3ccccc23)c(=O)n(Cc2ccccc2)c1=O -47.3%
CC(=O)OC[C@@H]1O[C@@H](O/N=C2/C[C@@H](O)[C@@H](O)[C@@H]3[C@@H]4C(=O)N(Cc5ccc6c(c5)OCO6)C(=O)[C@H]4CC[C@H]23)[C@H](OC(C)=O)[C@H](OC(C)=O)[C@@H]1OC(C)=O -74.2% [at 11.4 µM]
C[C@@H]1/C=C\CC(=O)OC[C@H]2O[C@@H](C=C[C@@H]2O)[C@H](C)/C=C\CC(=O)OC1 -35.6% [at 11.4 µM]
O=C(NCCC[N+]1=CC=N[C@H]1c1ccccc1)N1CCCc2nc(-c3ccc(Br)cc3)ccc21 -35.8% [at 11.4 µM]
